# The list is not random: actives were taken first. Their share in the collection is about 1.2%.
# Sa ugtP lethal: growth inhibition of ugtP-null S. aureus, primary screen, RN4220 ugtP deletion, OD600; 330,000 compounds, 0.54% hits; AID 1259309, 2017; 16 h; growth inhibition, % (no concentration beside the values); in the data active = growth inhibition above about 68%
# PfHsp40 rescue: rescue of yeast from PfHsp40 toxicity, primary screen, S. cerevisiae, ATP luminescence. growth rescue, % at 12.5 µM. 340,000 compounds, 0.68% hits. S. cerevisiae expressing PfHsp40, growth rescue. AID 504582, 2011; in the data active = growth rescue above about 28%, passing the limit was not always enough; inconclusive = no clear call, values can overlap the other calls;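 also: yeast W303a lacking pdr1 and pdr3 grown in galactose medium; growth measured after three days at 30 °C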
# Mtb betalactam: beta-lactam sensitization of Mtb H37Rv, H37Rv; M. tuberculosis H37Rv growth with meropenem, percent inhibition; 330,000 compounds, 0.27% hits; inhibition, % at 25 µM; AID 434955, 2010; call rule not given here;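 also: growth measured after seven days incubation then overnight dye step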
# RN4220 kill: growth inhibition of S. aureus RN4220, primary screen, OD600. 16 h. inhibition, % (no concentration beside the values). 330,000 compounds, 0.33% hits. AID 1259311, 2017; in the data active = inhibition above about 85%
# BH1578 lux ind: inducers of Vibrio cholerae quorum light production without autoinducers, primary screen, BH1578 luxS cqsA deficient, single point | V. cholerae BH1578 lux reporter, luminescence, 6 h | activation, % at 18.7 µM | 350,000 compounds, 0.16% hits; in the data active = activation mostly above about 9.7%, no sharp cut-off; inconclusive = no clear call, values can overlap the other calls; inactive = mostly below about 3.7%
# Hits are given with their value; 0 = inactive; ? = inconclusive; - = not tested or not shown.
SMILES,Sa ugtP lethal,PfHsp40 rescue,Mtb betalactam,RN4220 kill,BH1578 lux ind
CC1=CC(C)C(C=NN=C(N)N)C(C)C1 (stereo unspecified),0,-,-,0,-
COC1C=C2CCN(C)C2C2c3cc4c(cc3C(=O)OC12)OCO4 (stereo unspecified),0,-,-,0,-
COc1ccccc1NC(=S)NN=Cc1cccc(C)c1,0,-,-,0,-
Oc1c(CN2CCOCC2)cc(COCc2ccccc2)c2cccnc12,0,65,0,0,0
COc1ccccc1N1CCN(N=Cc2ccc(Cl)c([N+](=O)[O-])c2)CC1,0,-,-,0,-
O=C(NC(=S)Nc1ccc(S(=O)(=O)N2CCCCC2)cc1)c1ccccc1,86,0,0,0,0
COC(=O)C1=C(c2cccc(OCc3ccccc3)c2)CC2CCC1N2C(=O)NCc1ccc(C(C)(C)C)cc1 (stereo unspecified),0,-,-,0,-
CN(Cc1c(F)cccc1Cl)C(=O)c1ccc(COc2ccccc2)cc1,100,0,0,97,0
CCCN(CC(=O)Nc1cc(Cl)cc(Cl)c1)CC(=O)Nc1ccc(F)c(F)c1F,91.4,0,0,88.7,0
CCCOc1ccc(C2C(C(=O)c3cc4ccccc4o3)=C(O)C(=O)N2c2cc(C)on2)cc1 (stereo unspecified),-,0,0,-,0
O=C(c1ccccc1)c1nn(-c2ccc(Cl)cc2)c(=O)cc1C(F)(F)F,0,0,0,94,0
CN(C)[C@@H]1CCC[C@H]1OC(=O)C(c1ccccc1)c1ccccc1,0,0,0,0,0
Cc1nnc(SCC2=C(C(=O)O)N3C(=O)C(NC(=O)c4cc(F)c(F)cc4Cl)C3SC2)s1 (stereo unspecified),100,0,0,100,0
O=C(O)c1cccc2c1C(=NO)c1ccccc1-2,0,-,-,0,-
Oc1ccc(N=Nc2ccccc2)o1,0,288,0,0,0
CC(=CC(=O)OCCCCCCCCC(=O)O)CC1OCC(CC2OC2C(C)C(C)O)C(O)C1O (stereo unspecified),100,-,-,100,-
Cc1ccc(S(=O)(=O)/N=C2/C=C(Sc3ncn[nH]3)C(=O)c3ccccc32)cc1,-,119,0,-,0
Nc1ccc(C(=O)O)cc1,0,0,0,0,0
C[C@@]12C(=O)Nc3ccc(Br)cc3C(=O)N1C1c3cc(Cl)ccc3OCC1C2c1ccccc1 (stereo partly specified),0,-,-,0,-
CC1(C)COCN1S(=O)(=O)c1ccc(C(=O)Nc2nnc(-c3ccc(Cl)s3)o2)cc1,98,-,0,100,-
COc1ccc(/C=C/C(=O)OCC(=O)NC2CCCC(C)C2C)c(OC)c1 (stereo unspecified),85,0,0,0,0
Nc1nonc1-n1nnc(C(=O)N/N=C/c2cccc(Cl)c2)c1CN1CCCCCC1,-,0,0,-,0
O=C(Nc1cccc(-c2nc3ccccc3s2)c1)c1cc(=O)c2ccccc2o1,0,0,0,0,0
O=c1c2ccccc2sn1-c1ccccc1,93.9,0,0,0,0
CC(=O)CC(O)CC(=O)C1OC(=O)CCCCCCc2ccccc21 (stereo unspecified),0,-,-,0,-
SMILES,Sa ugtP lethal,PfHsp40 rescue,Mtb betalactam,RN4220 kill,BH1578 lux ind
CCn1c2ccccc2c2cc(CNCCCN3CCOCC3)ccc21,0,0,0,0,0
O=C(O)c1cccc(NN=C2c3ccccc3-c3ccccc32)c1,0,269,-,0,0
CCC(C)C1CN(C(C)CN2CCCC2CN2C(N)=NCC2Cc2ccccc2)C(=N)N1CCc1ccc(Cl)c(Cl)c1 (stereo unspecified),98,-,-,100,-
CN(C)C1=NCC(Cc2ccccc2)N1CC1CCCCCC1 (stereo unspecified),0,-,-,0,-
Cc1ccc(N=C2SC(C(=O)Nc3ccc(OC(F)(F)F)cc3)C(N)=C2C(=O)Nc2c(C)cc(C)cc2C)cc1 (stereo unspecified),100,0,0,100,0
CSc1nc2ccc(NC(=O)c3cccs3)cc2s1,0,158,0,0,0
COc1ccc(Nc2nc(N)c(C(=O)c3ccc(OC)cc3)s2)cc1,0,0,0,0,0
CC1CCc2c(sc(NC(=O)CSc3ncn[nH]3)c2C#N)C1 (stereo unspecified),0,0,0,0,0
CCCCN(C)S(=O)(=O)c1ccc(C(=O)Nc2nnc(C3=COCCO3)o2)cc1,0,0,0,0,0
CCC(=O)N1CCN(c2ccc(NC(=S)NC(=O)c3cccc([N+](=O)[O-])c3)cc2)CC1,0,0,0,0,33
COc1c(OC)c(O)c2c(=O)c(O)c(-c3ccccc3)oc2c1OC,0,0,0,0,0
COCCNC(=S)NN=Cc1ccccc1C(=O)O,0,-,-,0,-
CCN1C(=O)C2C(c3ccc(C)cc3)N3C(=O)N(c4ccccc4)C(=O)[C@@]3(Cc3ccc(Cl)cc3)C2C1=O (stereo partly specified),0,-,-,0,-
Cc1ccc2c(c1)C1C(CO2)C(c2ccccc2)[C@]2(C)C(=O)Nc3cc(F)c(F)cc3C(=O)N12 (stereo partly specified),0,-,-,0,-
C[C@@]12C(=O)Nc3ccc(F)cc3C(=O)N1[C@H]1c3ccccc3OC[C@@H]1[C@@H]2c1ccccc1,-,138.4,0,-,0

# Screening data (PubChem)
